Source: PubChem
In the library only some 4.3% were active in any assay of this set; here they are far more common.
NadD block – NadD (S. aureus) enzyme inhibition | inhibition, % at 20 µM | hit rate 0.78% among 360,000 | purified NadD enzyme, colorimetric absorbance read-out | AID 602399; in the data active = inhibition above about 26%
rCAG RNA binder – binds r(CAG) RNA repeats; r(CAG) RNA repeat, TO-PRO-1 dye displacement fluorescence; inhibition, % at 3 µM; hit rate 1.3% among 370,000; AID 651821;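 active = inhibition above the plate cutoff, the mean of all test compounds on that plate plus 3 SD, cut at about 35% in these data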;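 also: 0% = DMSO alone and 100% = 100 µM mitoxantrone as full dye displacement; higher means more dye released from RNA so lower well fluorescence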
FAS-TE inh – inhibitors of human fatty acid synthase thioesterase domain. P49327. recombinant FAS-TE, OMFH fluorogenic substrate, fluorescence endpoint. inhibition, % at 15 µM. hit rate 0.67% among 360,000. AID 602261;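 active = compounds whose normalised, plate-corrected inhibition of enzyme fluorescence in the single-dose primary screen is 50% or more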;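 also: 0% = DMSO with enzyme and 100% = substrate without enzyme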
GRIN3A LBD mod – NR3A (human) ligand-binding domain modulation; NR3A LBD differential scanning fluorimetry, Tm shift; 0% = protein alone, 100% = glycine-bound protein; Tm shift relative to glycine control, % at 25 µM; hit rate 2.5% among 340,000;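 active = melting temperature shift of at least 10% of the positive control shift, at one fixed dose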
rCAG bind conf – r(CAG) RNA repeat binding, confirmation | shares compounds with rCAG RNA binder | TO-PRO-1 dye displacement fluorescence | inhibition, % at 3 µM | hit rate 70% among 4,300 | AID 652065;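 active = inhibition above a per-plate cutoff, the mean inhibition of sample wells plus 3 SD, cut at about 35% in these data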;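 also: loss of TO-PRO-1 fluorescence as compound displaces dye from 1x1 AA loop RNA; 0% = DMSO only wells and 100% = 100 µM mitoxantrone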
dCAG dye counter – DNA CAG dye complex inhibition counter-screen | hit rate 94% among 4,300 | inhibition, % at 3 µM | shares compounds with rCAG RNA binder | d(CAG) DNA oligo TO-PRO-1 dye displacement, fluorescence;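 active = inhibition above its plate's cutoff, the mean test-well inhibition plus 3 SD, cut at about 4.8% in these data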;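 also: 0% = DNA dye mix with DMSO and 100% = 100 µM mitoxantrone; hits displace the dye from DNA and so lower well fluorescence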
DNA CAG DR – DNA CAG dye complex inhibition, dose response counter-screen | DNA CAG/GTC duplex TO-PRO-1 dye displacement fluorescence | hit rate 20% among 250 | IC50, µM | shares compounds with rCAG RNA binder; in the data active = IC50 below about 10 µM
* marks the source's active call; other numbers are inactive results; i = inactive; / = no result given.

SMILES	NadD block	rCAG RNA binder	FAS-TE inh	GRIN3A LBD mod	rCAG bind conf	dCAG dye counter	others
O=C(Nc1ccc(S(=O)(=O)Nc2nccs2)cc1)c1ccncc1	4	2	3	/	/	/
CCCSc1nc(O)c(C(c2ccc(OC)c(O)c2)c2c(O)nc(SCCC)n(C)c2=O)c(=O)n1C	18	46*	-2	-13	40*	13*
CCN(CC)S(=O)(=O)c1ccc(NC(=O)c2cc(-c3ccccc3)nc3ccccc23)cc1	21	0	31	2	/	/
CO[C@@H]1[C@H](O)CC[C@]2(O)CN(c3ccccc3)[C@](C)([C@H](O)CC=C(C)C)[C@@H]12	/	6	/	/	/	/
COC(=O)c1sccc1NC(=O)Nc1ccc(Cl)c(Cl)c1	1	11	3	-1	/	/
COc1cc(CNc2cccc3c2S(=O)(=O)N([C@H](C)c2ccccc2)C[C@@H](COCc2ccccc2)O3)cc(OC)c1OC	/	8	/	/	/	/
CCOC(=O)c1sc(NC(=O)c2ccccc2C(=O)O)c(C(=O)OCC)c1C	-6	45*	-2	0	35*	7.7*
Cc1ccc(C)c(NC(=O)NNC(=O)c2cc3ccccc3cc2O)c1	4	35*	3	2	28	9.0*
O=C(Nc1ccc(S(=O)(=O)Nc2nccs2)cc1)c1cc(-c2ccccn2)nc2ccccc12	23	66*	-4	2	61*	26*
O=C(/C=C(\Nc1cccc(Cl)c1F)c1ccccc1)c1ccccc1	/	6	/	/	/	/
O=C(O)c1ccccc1NC(=O)c1cc(-c2ccccc2)nc2ccccc12	0	56*	-2	0	62*	22*
Cc1ccc(O)c(-c2cc(C(=O)Nc3ccc(S(=O)(=O)Nc4nc(C)cc(C)n4)cc3)[nH]n2)c1	15	55*	-6	30*	40*	12*
CCOC(=O)c1sc(NC(=O)c2ccccc2F)c(C(N)=O)c1C	-1	3	-5	-6	/	/
CCOC(=O)c1c(NC(=O)c2c(C(=O)O)cccc2[N+](=O)[O-])sc2c1CCCC2	3	47*	-4	-2	34	10.0*
Cc1cc(C)nc(NS(=O)(=O)c2ccc(NC(=O)c3cc(-c4ccccc4)nc4ccccc34)cc2)n1	26	49*	10	19*	62*	25*
O=C(NN=C1CCCC1)c1cc(-c2ccc(F)cc2)nc2ccccc12	2	15	-6	-1	/	/
CCc1cc2c(nc1CC)CCCN2S(=O)(=O)c1ccc(F)cc1	/	1	/	/	/	/
CC(=O)Nc1ccc(S(=O)(=O)Nc2nc3ccccc3nc2N2CCCCCC2)cc1	1	24	2	-5	/	/
O=C(CSc1nc(-c2ccccc2)cc(C(F)(F)F)n1)c1cccc([N+](=O)[O-])c1	-3	5	48	-6	/	/
O=C(O)c1ccccc1C(=O)N(Cc1ccccc1)Cc1ccccc1	-2	5	-4	-2	/	/
CCCCCCCCN1[C@@H](CC(=O)O)c2cc(C(F)(F)F)ccc2S1(=O)=O	-7	40*	6	-1	26	4
O=C(O)c1cc(Cl)c(Cl)cc1C(=O)N(Cc1ccccc1)Cc1ccccc1	10	37*	15	1	45*	12*
CCOC(=O)c1c(NC(=O)c2ccccc2C(=O)O)sc2c1CCC2	-6	47*	-2	2	29	7.3*
CCOC(=O)c1c(CC(C)C)csc1NC(=O)c1ccccc1C(=O)O	3	47*	1	-2	45*	12*
COC(=O)Cn1c(=O)c2c(n(Cc3ccccc3)c1=O)N/C(=C/c1ccc(OC)cc1)C2=O	9	75*	-2	-1	79*	34*	DNA CAG DR=4*
SMILES	NadD block	rCAG RNA binder	FAS-TE inh	GRIN3A LBD mod	rCAG bind conf	dCAG dye counter	others
Cc1nc(Nc2nc(CSc3ccc(Cl)cc3)cc(=O)[nH]2)nc2ccccc12	3	8	-4	0	/	/
CCOC(=O)c1c(CC(C)C)csc1NC=O	-6	-3	14	2	/	/
Cc1cc(C)nc(N2CCN(S(=O)(=O)c3ccc(F)cc3)CC2)n1	-4	0	11	2	/	/
CC(C)C[C@H](NC(=O)C1CCCC1)C(=O)N1CCC[C@H]1C(=O)NCc1ccccc1	/	2	/	/	/	/
O=C(Nc1ccc(S(=O)(=O)Nc2nccs2)cc1)C1=NN(c2ccccc2)C(=O)CC1	8	36*	1	-5	29	14*
O=C(Nc1ccon1)c1cc(-c2ccccc2)nc2ccccc12	2	0	-1	-10	/	/
O=C(N/N=C/c1cc(Cl)c(O)c(Cl)c1)c1cc2c(ccc3ccccc32)o1	27	86*	7	6	78*	40*
Cc1ccc(C)c(NC(=O)CSc2nc3nc(-c4cccs4)cc(C(F)(F)F)c3c(=O)[nH]2)c1	16	58*	22	9	83*	47*
COc1ccc(NC(=O)c2cc3ccccc3cc2O)cc1	-3	46*	-1	7	39*	16*
NNC(=O)c1nnsc1-c1csnn1	-2	6	-5	-2	/	/
COc1ccc(S(=O)(=O)NC(=O)C2(C)CCN2C(=O)C2(c3ccc(Cl)cc3)CCC2)cc1 (configuration not stated)	-1	46*	-8	/	35*	6.4*
O=C(Nc1nncs1)c1cc(-c2ccco2)nc2ccccc12	6	48*	-1	3	16	7.1*
O=C(NNC(=O)c1cc2ccccc2cc1O)Nc1ccccc1F	-7	41*	1	2	22	7.2*
COc1ccc(C(=O)NNC(=O)c2cc3ccccc3cc2O)cc1	-5	14	12	3	/	/
CCOC(=O)CC[C@@]1(C(=O)OCC)C[C@@H](CC(=O)NCc2cccc3ccccc23)C(=O)N2CCCC=C21	/	3	/	/	/	/
CCN(CC)c1nc(N)c2c(N)n(-c3ccccc3C)c(=S)c(C#N)c2c1C#N	26	98*	18	3	93*	69*
O=C(N/N=C/c1cc(Br)c(O)c(Br)c1)c1cc2c(ccc3ccccc32)o1	27	96*	18	7	78*	46*
NS(=O)(=O)c1cc(C(=O)NC2CCSc3ccccc32)ccc1Cl (configuration not stated)	19	80*	-1	7	81*	49*
CC(C)Cc1csc(NC(=O)c2ccc(F)cc2)c1C(=O)O	-2	35*	-1	-2	19	2
CCOC(=O)c1c(NC(=O)C2C3C=CC(C3)C2C(=O)O)sc2c1CCCC2 (configuration not stated)	8	37*	-1	-1	50*	11*	DNA CAG DR=>30
Cn1c(=O)oc2cc(S(=O)(=O)N3CCN(c4cccc(C(F)(F)F)c4)CC3)ccc21	/	5	/	/	/	/
CCN(CC)C(=O)CC[C@H]1CC[C@]2(CCCN(Cc3cccs3)C2)O1	/	-2	/	/	/	/
Cc1c(CN2CCN(c3ncc(Cc4ccccc4)cn3)CC2)c(=O)n(-c2ccccc2)n1C	/	-1	/	/	/	/
CCOC(=O)c1c(CC(C)C)csc1NC(C)=O	-2	-5	8	-2	/	/
